Data as given in ChEMBL document CHEMBL3988442, “University of Dundee, Small-Polar-MMV Screening Library” (2021).
Screen size: about 48,000 compounds; about 13,000 (27%) showed an effect of 50% or more. The list shows a part of the results.

system: Wolbachia pipientis; test: Anti-Wolbachia Cell-Based Screen; format: functional; set-up: scale not given: in the data most compounds retested in dose-response had high values; details: 5 µM

SMILES	Percent Effect
O=C1N(CCCc2ccccc2)CCCC12CCN(C(CO)CO)C2 (stereo unspecified)	4.777%
COCCNc1ccc(-c2noc([C@@H]3CCCN3)n2)cn1	5.755%
CC(O)CN1CCN(Cc2cccc(C#N)c2)CC1 (stereo unspecified)	-5.978%
CC(=O)NC1CCCN(C(=O)NCc2cc[nH]n2)C1 (stereo unspecified)	125.6%
CSc1nc2ncc3c(=O)n(CCN4CCCCC4)ccc3n2n1	124.9%
CC(=O)Nc1cccc(C(=O)N(C)C(C)Cc2cc(C)ccn2)c1 (stereo unspecified)	4.881%
Cc1cnc(N2C[C@@H]3CCN(CC4CC4)C(=O)[C@H]3C2)nc1	4.769%
CN1CCO[C@H]2CN(S(=O)(=O)c3ccc(C#N)cc3)C[C@H]21.O=C(O)C(F)(F)F	-17.08%
O=C([C@@H]1CCO[C@@H]2CCN(Cc3ccco3)C[C@H]21)N1CCCCO1	1.589%
Cc1cc(C)n(CC2CCCN2CC(=O)Nc2nncs2)n1 (stereo unspecified)	-0.6534%
O=C(c1cc(C2CC2)on1)N1CCC(Oc2ncccc2Cl)CC1	9.581%
COc1ccc(CN2CCOC[C@H](OCC(=O)N(C)C)C2)cc1	-7.108%
Cc1cc(C)c2nc(C)cc(C(=O)NCc3csc(N(C)C)n3)c2c1	-46.67%
CO[C@@H]1CN(c2ccccc2)S(=O)(=O)[C@@]12CCN(CC1CC1)C2	88.1%
C[S+]([O-])CCCNC(=O)c1cc(Br)c2c(c1)OCCO2 (stereo unspecified)	-5.642%
CC(NCC1CCN(CCO)CC1)c1ccc(OC(F)(F)F)cc1 (stereo unspecified)	5.514%
CC(C)(C)CC(=O)NCC(=O)NS(=O)(=O)c1cccnc1	-1.885%
Cc1ccc(OCC(=O)NC2CCN(S(C)(=O)=O)CC2)cc1	137.9%
COc1ccc(NC(=O)CCn2nc(-c3cccs3)oc2=O)cc1OC	106%
COCCNc1nc2c(c(NCC3CCOC3)n1)CCNCC2 (stereo unspecified)	0.8355%
CN(Cc1ccco1)C(=O)C1CSCN1C(=O)c1cccnc1 (stereo unspecified)	0.06211%
Cn1cnc(CN2Cc3nccn3CC2c2ccccc2)c1 (stereo unspecified)	137.8%
CC(Oc1ccc(OCc2ncc(C(C)C)o2)cc1)C(N)=O (stereo unspecified)	3.924%
CO[C@@H]1CN(c2ccccc2)S(=O)(=O)[C@@]12CCN(C)C2	121.6%
N#Cc1cccnc1N1CCCC(CO)(Cc2ccccc2F)C1 (stereo unspecified)	12.54%
COc1ccc(OC)c(C2CCN(C3CCN(C(C)=O)CC3)C2)c1 (stereo unspecified)	-1.425%

SMILES	Percent Effect
CN(C)C(=O)c1cn[nH]c1C1CCCN1Cc1c[nH]cn1 (stereo unspecified)	119.4%
CCn1cc2c(n1)C(COC)CN(c1ccc(C)nn1)C2.O=C(O)C(F)(F)F.O=C(O)C(F)(F)F (stereo unspecified)	2.14%
O=C(CC1CC1)NCc1cn2c(n1)CN(Cc1cccnc1)CC2.O=C(O)C(F)(F)F.O=C(O)C(F)(F)F	-16.83%
CN(Cc1cccc(F)c1)C(=O)CS(=O)(=O)Cc1ccc(Cl)c(Cl)c1	7.071%
Cc1ccc(CN2Cc3ccccc3O[C@]3(CC[C@H](CO)CC3)C2)s1.Cl	116.6%
Cc1cccc(-c2[nH]ncc2CNCC2CCN(CC(C)O)CC2)c1 (stereo unspecified)	-2.172%
Cn1cc(Cl)c(CN2CCn3nc(C(=O)Nc4ccccc4)cc3C2)n1	-7.275%
COC1COC2(CCN(Cc3ccco3)CC2)C1 (stereo unspecified)	-9.93%
CCC(=O)N1CCN(c2cc(N(C)C)cnn2)CC1	6.449%
N#Cc1cccc(CNCCNC(=O)Cc2cccc(F)c2)c1	98.51%
CC(C)N1CCC(C(=O)N(C)CC(=O)c2ccc(O)cc2)CC1	-30.04%
O=C(c1cc(C2CC2)[nH]n1)N1CCCC(n2cncn2)C1 (stereo unspecified)	0.773%
Cc1cc(CN(C)C(=O)c2cccc(CCC(C)(C)O)c2)no1	3.557%
Fc1cccc(NCc2ncc[nH]2)c1	-11.31%
O=C(CCCn1cnc2ccccc2c1=O)Nc1nc[nH]n1	118.2%
CCc1cc(N[C@H]2CCC[C@H]2O)n2nccc2n1	-17.41%
CCc1nsc(NC2CC(=O)N(C(C)(C)C)C2)n1 (stereo unspecified)	-4.433%
COc1cccc(CC(C)NC(=O)c2ccc(CNC(C)=O)cc2)c1 (stereo unspecified)	-2.536%
COc1ccc(Cl)cc1-c1cc(NC(=O)C2CNC(=O)N2)[nH]n1 (stereo unspecified)	7.586%
CS(=O)(=O)N1CCc2[nH]cnc2C12CCN(C(=O)c1cccnc1)CC2	-96.76%
O=C1OCCC1N1CCN(c2ccc(O)cc2)CC1 (stereo unspecified)	4.942%
CCc1nc2n(n1)CCCC2Nc1nc(C2CC2)ns1 (stereo unspecified)	8.759%
CS(=O)(=O)N[C@H]1CN(C(=O)CCc2ccc(=O)[nH]n2)C[C@@H]1C1CC1	-10.51%
COc1cc(CN2C[C@H](OC)[C@]3(CCCO3)C2)ccc1F	93.9%
Cn1cc(C(=O)NC2CCCC2)c(-c2cccnc2)n1	1.647%
Cn1nc(Cn2cccc2)c2c1CN(Cc1ccsc1)C2.O=C(O)C(F)(F)F	0.5842%

SMILES	Percent Effect
CC(=O)N1N=C(c2ccccc2)OC1C(=O)NCCN(C(C)C)C(C)C (stereo unspecified)	125.8%
Cc1cn2nc(N3CCCC3Cn3nc(C)cc3C)sc2n1 (stereo unspecified)	8.981%
Cc1ccc(N2CCC(C(O)Cc3ccccc3)CC2)nn1 (stereo unspecified)	-17.42%
Cc1nc(C)n(CC2CCCN(c3ncnc4sccc34)C2)n1 (stereo unspecified)	4.886%
CN1CCN(CC2CC2)C(=O)C12CCN(C(=O)c1cnccn1)CC2	-10.28%
COc1cc(CN2CCCC(Nc3cccc(F)c3)C2)cc(Cl)c1O (stereo unspecified)	5.248%
CC(=O)N1CCN(C(=O)Nc2ccccc2)CC2(CC(=O)N(C)C2)C1 (stereo unspecified)	-20.73%
Cc1cnn(CC2CN(CCCc3nc4ccccc4o3)CCO2)c1 (stereo unspecified)	130.7%
O=C1NCC(c2ccc(Cl)cc2)Cc2[nH]c(CCN3CCOCC3)nc21 (stereo unspecified)	104.7%
Cc1cc(-c2cnc(N3CCCC(C)C3)nc2-c2cccnc2C)on1.Cl (stereo unspecified)	-3.482%
CCN1CC(C(=O)NC(C)(C)C(=O)OC)CC1=O (stereo unspecified)	77.38%
O=C(NC[C@H]1CC[C@H](c2ccnc3ncnn32)CC1)C1CC1	132.8%
CN(C)C(=O)N1Cc2nnn(C)c2C(COCc2cccnc2)C1.O=C(O)C(F)(F)F (stereo unspecified)	-1.037%
Cc1nn(CN(CC2CCOC2)C2CC2)c(=O)c2ccccc12 (stereo unspecified)	-4.031%
Cn1c(=O)c2c(n3ncnc13)NC(=O)CC2c1ccc(F)cc1 (stereo unspecified)	107.2%
FC(F)(F)c1ccnc(N2CCCOCC2)c1	1.908%
O=C(c1c[nH]cn1)N1CCCn2c(nnc2Cn2cccc2)C1	4.942%
CCc1nc(C2CCCN2C(=O)c2nccnc2N)no1 (stereo unspecified)	-19.66%
Cc1nc(C2CCCN2Cc2cc(Cl)c3c(c2)OCCCO3)no1 (stereo unspecified)	-4.62%
CN1CCc2[nH]nc(C(=O)N3CCCC4(CC3)CNC(=O)O4)c2C1 (stereo unspecified)	1.077%
c1ncn(CC2CCCCN2Cc2csc(C3CCCC3)n2)n1 (stereo unspecified)	3.175%
Cc1ccc(N2CC3(COCCN(Cc4cccnc4)C3)OCC2=O)s1.O=C(O)C(F)(F)F.O=C(O)C(F)(F)F (stereo unspecified)	6.598%
O=C(C1CC1)N1CCc2nc(C3CCN(C(=O)C4CC4)C3)nc(O)c2C1 (stereo unspecified)	98.35%
O=C1Nc2ccccc2CC12CCCN2Cc1ccc(C(F)(F)F)cc1 (stereo unspecified)	105.2%
Cc1nsc(NCCNS(=O)(=O)c2ccccc2)n1	-9.26%
COC(=O)CCC(=O)Nc1ccc(Br)c(C)n1	-4.996%

SMILES	Percent Effect
CNC(=O)C1CN(c2ccc(F)cc2)CCN1.Cl (stereo unspecified)	158.3%
O=C(CCCc1ccccn1)NCC(O)c1ccccc1Cl (stereo unspecified)	8.067%
CC1(C)CN(C(=O)Nc2cc(C(F)(F)F)c[nH]c2=O)CCO1	99.91%
OC(CNCCn1cccn1)c1ccc(F)c(F)c1 (stereo unspecified)	-2.779%
CN1C(=O)C2(CCN(S(=O)(=O)C3CC3)CC2)c2ccccc21	-8.422%
O=C1CCC(c2ccccc2)(c2ccccc2)CN1CCO	-6.27%
Cc1noc(NCc2cc(F)ccc2F)n1	5.671%
CC1(C)CNC(=O)c2nc(C3CCCN(C(=O)C4CC4)C3)[nH]c2C1 (stereo unspecified)	-1.543%
COc1ccc(CN)c(OC(F)F)c1.Cl	-5.611%
COc1ccc(CN2CCN(CC3CC3)[C@@H]3CS(=O)(=O)C[C@@H]32)cc1C	20.23%
NC(=O)c1cc(C2CCCN(CCc3ccc4c(c3)CCO4)C2)n[nH]1 (stereo unspecified)	94.15%
O=C(Nc1cc(C(F)(F)F)c[nH]c1=O)N1CCCSCC1	-10.12%
COCC(=O)N1CCCn2c(CN3CCOCC3)nnc2C1.O=C(O)C(F)(F)F	114.9%
CCc1ccsc1C(=O)N1CCCC(c2noc(C)n2)C1 (stereo unspecified)	-6.826%
Cc1cc(C)n(CC2CCCN2C(=O)CCc2cscn2)n1 (stereo unspecified)	-3.871%
O=C(O)c1cnc(-c2cccc3c2CCNC3)c(Cl)c1	123.8%
NC(=O)C(NC(=O)COC1CCCC1)c1ccccc1 (stereo unspecified)	-1.81%
COC(=O)c1sc2nc3c(c(C(F)(F)F)c2c1N)CN(C(C)=O)CC3	5.653%
Cn1cnnc1CNC(=O)c1ccc(Br)cc1O	-16.68%
CCOc1ccc(C(=O)N2CCCC2c2c(C)nn(C)c2OC)cn1 (stereo unspecified)	122.4%
Cc1cc(C(=O)NCCN2CCCCCC2)nn1C(C)(C)C	99.33%
COc1ccc(OCc2nc(C(=O)N3C[C@H](O)[C@@H](N(C)C)C3)co2)cc1	-35.76%
Cc1cnc(N2CCOC3(CCCN(c4ncccn4)C3)C2)nc1 (stereo unspecified)	-13.37%
